In the supplement of paper PMC3545927:
This is one part of the list. The hit rate among all sequences tested is not known here.

Molecular target: furin, P09958
Test: furin cleavage Z-score vs untreated control; higher = more cleavage, active = 3.5 or more, inactive = 1 or less, 8 variable residues between constant flanks
Outline: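 The cleavage Z-score is the log read count relative to furin-free reactions, lowess-adjusted and scaled by median absolute deviation. Counts came from sequencing DNA released from bead-bound 8-mer peptide–cDNA fusions after digestion with purified furin for 7.5, 15 or 30 min.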
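Also: purified furin at 1:10 enzyme:substrate in 50 mM HEPES pH 7.5.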

Chain of furin, P09958 (P09958 whole entry): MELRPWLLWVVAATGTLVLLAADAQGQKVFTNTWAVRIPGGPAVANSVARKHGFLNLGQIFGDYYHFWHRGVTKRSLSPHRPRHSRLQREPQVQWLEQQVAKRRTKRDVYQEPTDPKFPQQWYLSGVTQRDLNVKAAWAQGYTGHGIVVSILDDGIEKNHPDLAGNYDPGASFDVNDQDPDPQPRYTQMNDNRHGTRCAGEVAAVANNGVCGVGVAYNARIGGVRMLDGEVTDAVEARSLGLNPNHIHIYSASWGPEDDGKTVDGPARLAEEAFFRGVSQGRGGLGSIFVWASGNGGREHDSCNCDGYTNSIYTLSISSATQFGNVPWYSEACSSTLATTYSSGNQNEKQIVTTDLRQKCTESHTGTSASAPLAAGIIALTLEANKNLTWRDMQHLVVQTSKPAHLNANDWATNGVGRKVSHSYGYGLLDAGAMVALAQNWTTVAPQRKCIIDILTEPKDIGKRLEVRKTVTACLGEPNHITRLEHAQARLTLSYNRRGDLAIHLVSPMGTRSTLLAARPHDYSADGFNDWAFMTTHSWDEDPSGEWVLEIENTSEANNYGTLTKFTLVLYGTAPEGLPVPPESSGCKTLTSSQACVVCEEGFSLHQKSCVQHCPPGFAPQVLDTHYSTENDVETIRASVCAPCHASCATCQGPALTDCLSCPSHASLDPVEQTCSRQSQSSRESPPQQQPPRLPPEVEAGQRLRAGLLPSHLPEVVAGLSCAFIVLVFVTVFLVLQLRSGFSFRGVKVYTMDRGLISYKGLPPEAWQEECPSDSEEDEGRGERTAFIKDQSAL

| Sequence | furin cleavage Z-score (7.5 min) | furin cleavage Z-score (15 min) | furin cleavage Z-score (30 min) |
| --- | --- | --- | --- |
| CAHQWISSECAGNASASA [HC1141] | -0.592 (inactive) | -1.1 (inactive) | 0.453 (inactive) |
| CAKWEYVVLLAGNASASA [HC518] | 0.0863 (inactive) | -1.74 (inactive) | -0.726 (inactive) |
| CADDERSKRIAGNASASA [FS-221] | 0.272 (inactive) | 0.273 (inactive) | -0.987 (inactive) |
| CAVPRRSKRIAGNASASA [FS-513] | 6.01 (active) | 7.79 (active) | 6.97 (active) |
| CAFPMRSKKIAGNASASA [FS-771] | -1.66 (inactive) | 0.142 (inactive) | -0.16 (inactive) |
| CAANRRMKRIAGNASASA [FS-750] | 7.06 (active) | 9.01 (active) | 7.77 (active) |
| CALVVRGPPGAGNASASA [FS-1846] | -0.565 (inactive) | -0.565 (inactive) | -0.843 (inactive) |
| CALRAWRHRAAGNASASA [HC1619] | 2.05 | 0.378 (inactive) | 0.854 (inactive) |
| CASLERLRRGAGNASASA [FS-296] | 0.592 (inactive) | 0.0398 (inactive) | 0.764 (inactive) |
| CAHHHRHHRAAGNASASA [FS-1336] | 2.38 | 2.68 | 3.58 (active) |
| CASHHRHRRGAGNASASA [FS-1410] | 9.65 (active) | 10.8 (active) | 9.31 (active) |
| CAHHHRHRRAAGNASASA [FS-1006] | 9.03 (active) | 6.62 (active) | 5.92 (active) |
